The entries come from a sample that favours hits as a whole.
Pf Dd2 inh: Plasmodium falciparum Dd2 growth inhibition. P. falciparum Dd2 growth, SYBR Green, 72 h. 120,000 compounds, 4.3% hits. Potency, µM (series often up to 28.9 µM), most hits filed as inhibitors; active means well fitted inhibition curve with a large enough effect; further: nearly all actives have a fitted effect of over 65% in size
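Infected erythrocytes (Dd2, 0.3% parasitemia, 2.5% hematocrit final) are added to compound in RPMI-1640/Albumax II medium, grown 72 h at 37C in low oxygen, then lysed with saponin/Triton-X containing SYBR Green and read by fluorescence.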
Numbers stand for hits; [ ] = dose if it differs, or a comment.

For O=S(=O)(NCCc1noc(-c2ccccc2)n1)c1ccc(Cl)cc1 the results were Pf Dd2 inh inactive.
Screening Cc1cccc(CN2CCc3nc(N4CCN(c5ccccn5)CC4)ncc3C2)c1 returned Pf Dd2 inh inactive.
`CC1=C[C@@H](CNS(=O)(=O)c2ccccc2)[C@H](C(C)C)C[C@H]1CC(=O)NCc1ccccn1` gave Pf Dd2 inh inactive.
Screening O=C(CSc1nncn2c1cc1occc12)Nc1ccc(F)c(Cl)c1 returned Pf Dd2 inh inactive.
For COc1ccc(NC(=O)c2ccco2)cc1NC(=O)COc1ccccc1 the results were Pf Dd2 inh inactive.
CCOC(=O)c1ccc(N2C(=O)c3[nH]nc(-c4ccc(OC)cc4)c3C2c2ccccc2Cl)cc1 (stereo not drawn) was read as Pf Dd2 inh inactive.
Cc1ccccc1-n1nc(C)c2c1NC(=O)CSC2c1ccc(Cl)cc1 (stereo not drawn) was read as Pf Dd2 inh inactive.
`COc1ccc(-c2cc(CC3(NCc4ccccc4)COC3)no2)cc1` gave Pf Dd2 inh inactive.
CC1=C[C@@H](CN(C)CCc2ccccn2)[C@H](C(C)C)C[C@H]1Cc1nnc(-c2ccncc2)o1 was read as Pf Dd2 inh 3.5µM.
COc1ccc(N2Cc3c(NCc4ccc(F)cc4)ncnc3N(C)CC2=O)cc1 was read as Pf Dd2 inh inactive.
Screening Cc1oc(-c2ccccc2F)nc1CSCC(=O)N1CCN(c2ccccc2)CC1 returned Pf Dd2 inh inactive.
Screening O=C(NCCN1CCCCC1)c1ccc(-c2nnc3ccc(NC(=O)C4CCC4)cn23)cc1 returned Pf Dd2 inh 1.3µM.
For Cc1ncsc1C1N(C2CCN(C(=O)NC3CCCCC3)CC2)C(=O)C12CCCC2 (stereo not drawn) the results were Pf Dd2 inh inactive.
`CC(=O)Nc1ccc(C(=O)N2CCC3(CC2)N=C(c2ccc(Cl)cc2)NO3)cc1` gave Pf Dd2 inh inactive.
Cn1nc(C(=O)N2CCN(c3ccc(Cl)cc3)CC2)c2c1-c1ccccc1SC2 was read as Pf Dd2 inh inactive.
CC(NC(=O)C1CCC1)C(=O)N1CCN(c2ccccn2)CC1 (stereo not drawn) was read as Pf Dd2 inh inactive.
`O=C(CN1C(=O)CCc2cc(S(=O)(=O)N3CCOCC3)ccc21)NCc1ccc(Cl)cc1` gave Pf Dd2 inh inactive.
Screening CCc1ccc2oc(-c3cccc(NC(=O)c4ccc(N5CCC(C)CC5)c([N+](=O)[O-])c4)c3)nc2c1 returned Pf Dd2 inh 7.9µM.
For Cc1sc2ccn(Cc3ccc(F)cc3)c(=O)c2c1C(=O)NCc1cccs1 the results were Pf Dd2 inh inactive.
For O=C(NCCc1ccccc1)c1ccc(CSc2nc3cccnc3n2Cc2ccccc2F)cc1 the results were Pf Dd2 inh 8.9µM.
CCn1c(NCc2ccc(OC)c(OC)c2)nc2ccccc21 was read as Pf Dd2 inh inactive.
For O=C(CSc1nc(-c2ccccc2)no1)N1CCN(c2ccccc2)CC1 the results were Pf Dd2 inh 10µM.
`CCc1ccc(NC(=O)CSc2nc3ccccc3nc2Cc2ccc(C)cc2)cc1` gave Pf Dd2 inh inactive.
`COCC(=O)N1CCCN(C(=O)CSc2ccncc2)CC1` gave Pf Dd2 inh inactive.
For Cc1cc(N2CCCCC2)nc2ccc(NC(=O)c3cccc(F)c3)cc12 the results were Pf Dd2 inh inactive.
`O=C(c1ccc(F)cc1F)N1CCN(c2cc(-c3cccs3)[nH]n2)CC1` gave Pf Dd2 inh inactive.
`COc1cc(F)c(CN2CC[C@@](O)(C3CC3)[C@H](C)C2)cc1OC` gave Pf Dd2 inh inactive.
`COc1cccc(CN2CCCC3(C2)NC(=O)c2ccccc2O3)c1` (stereo not drawn) gave Pf Dd2 inh 15.8µM.
`O=C1CC(c2ccccc2)N(C(=O)C2CC2)CCCN(C(=O)c2cccs2)CCN1` (stereo not drawn) gave Pf Dd2 inh inactive.
For Cc1cnc(CN(C)C(=O)CC(c2ccccc2)c2ccc(Cl)cc2)[nH]1 (stereo not drawn) the results were Pf Dd2 inh 8.91µM.
For Cc1c(CCNC(=O)Cc2ccccc2)sc2nc(-c3ccc(F)cc3)nn12 the results were Pf Dd2 inh inactive.
Screening O=C1NC(C(=O)NCc2cccc(F)c2)Cn2cccc21 (stereo not drawn) returned Pf Dd2 inh inactive.
`COc1ccccc1-c1nnc2n1C(C(=O)N1CCN(c3ncccn3)CC1)CC2` (stereo not drawn) gave Pf Dd2 inh inactive.
Cn1nc(C(=O)N2CCCCCCNC(=O)CC2)c2ccccc21 was read as Pf Dd2 inh inactive.
`CCCNC(=O)Cc1csc2nc(C)c(-c3cc(C)n(-c4cccc(C)c4C)n3)c(=O)n12` gave Pf Dd2 inh inactive.
For Cc1cc(C(=O)N(CCC(=O)NCCC(C)C)CCC(C)C)c(C)o1 the results were Pf Dd2 inh 11.2µM.
COc1ccc(C2Cn3cnc(C(=O)N4CCC(C(=O)Nc5ccccc5F)CC4)c3CO2)cc1 (stereo not drawn) was read as Pf Dd2 inh 11.2µM.
`COCCC(=O)N1CCCC(Cc2nc(C3CCOCC3)no2)C1` (stereo not drawn) gave Pf Dd2 inh inactive.
`CCc1ccc(NC(=O)C2CCCN(S(=O)(=O)c3cccc4cccnc34)C2)cc1` (stereo not drawn) gave Pf Dd2 inh 14µM.
Screening CC(C)c1cnc(C2CCCN(C(=O)OC(C)(C)C)C2)[nH]1 (stereo not drawn) returned Pf Dd2 inh 11.2µM.
Screening Cc1ccc(-c2nnc3c4ccccc4c(-c4ccccc4)nn23)cc1 returned Pf Dd2 inh inactive.
COc1ccc(Cl)cc1C(=O)N1CCCN(c2cc(-c3ccc(F)cc3)[nH]n2)CC1 was read as Pf Dd2 inh inactive.
COCc1cn(C[C@H]2C[C@@H](NS(=O)(=O)CC(C)C)[C@H](O)[C@@H]2O)nn1 was read as Pf Dd2 inh inactive.
Screening COc1ccccc1-c1cc(-c2ccccc2)nc2c(C)noc12 returned Pf Dd2 inh inactive.
Cc1cc(C2CC(C(=O)NCc3ccco3)CN(C(=O)c3ccccc3)C2)ccc1F (stereo not drawn) was read as Pf Dd2 inh inactive.
CC(=O)N1Cc2ccccc2CC2(CCCN2Cc2ccccc2)C1 (stereo not drawn) was read as Pf Dd2 inh inactive.
`O[C@H]1[C@H](NCc2cccc(C(F)(F)F)c2)[C@@H](c2ccc(N3CCOCC3)nc2)C[C@H]1O` gave Pf Dd2 inh inactive.
`C[C@@H]1CN(Cc2noc(C3CCCC3)n2)CC[C@@]1(O)C1CCC1` gave Pf Dd2 inh inactive.
Screening CCNC(=O)CCc1c(C)nn(-c2ccccc2)c1Oc1ccccc1F returned Pf Dd2 inh inactive.
For Cc1ccc(N2CC(c3noc(-c4ccccc4C)n3)CC2=O)cc1 (stereo not drawn) the results were Pf Dd2 inh inactive.
Cn1cnc(S(=O)(=O)N2CCCC(Cc3noc(-c4ccccc4)n3)C2)c1 (stereo not drawn) was read as Pf Dd2 inh inactive.
Screening c1cncc(-c2nnc([C@H]3CCN(Cc4c[nH]c5ccccc45)C3)o2)c1 returned Pf Dd2 inh inactive.
Fc1ccccc1-c1cnc2n[nH]c(-c3ccc4c(c3)OCO4)c2n1 was read as Pf Dd2 inh inactive.
Screening Cc1noc(C)c1S(=O)(=O)N1CCC[C@H]1C(=O)N1CCCCCCNC(=O)CC1 returned Pf Dd2 inh inactive.
`O=C1CCC2(CCCO2)CCN1Cc1cccc(F)c1F` (stereo not drawn) gave Pf Dd2 inh inactive.
`Cc1ccc(C)c(NC(=O)N2CCCC(c3noc(COc4ccccc4F)n3)C2)c1` (stereo not drawn) gave Pf Dd2 inh inactive.
Cc1ccsc1CN1CCCCCCNC(=O)CC1c1ccccc1 (stereo not drawn) was read as Pf Dd2 inh 13µM.

From PubChem BioAssay
